The record followed here is PubChem BioAssay (NCI).

The panel holds about 83,000 compounds, 20% with a hit somewhere; the sample as a whole holds those more often.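 In brief: 96-well plates, 48 h treatment, single concentration, percent growth endpoint.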 Unmarked numbers belong to inactive results. Activity calls are given as the source filed them. Rule for the calls: active = growth percent below 10; inactive = the rest.

Some test systems named below: DU-145 prostate; K-562 leukemia; MALME-3M melanoma; MDA-MB-231 breast; RXF 393 renal; SF-268 CNS; SF-295 CNS; SF-539 CNS; UACC-257 melanoma; M14 melanoma; HCT-15 colon; HT29 colon; SNB-75 CNS; SNB-19 CNS; U251 CNS; PC-3 prostate; SK-MEL-5 melanoma; UACC-62 melanoma; LOX IMVI melanoma; SK-MEL-28 melanoma.
What all share (assay): NCI-60 one-dose screen, 48 h (100 = growth as untreated, 0 = no growth, -100 = all killed)
Holding throughout (settings): 10 µM unless noted

In the case of `CC1(C)N=C(N)N=C(N)N1c1ccc(CCCCc2ccccc2)c(Cl)c1`, the growth is 27% in the assay on DU-145 prostate; 18% with K-562 leukemia; 52.2% with MALME-3M melanoma; 42.5% with MDA-MB-231 breast; 30.6% in the assay on RXF 393 renal; 19.6% in the assay on SF-268 CNS. The growth in the assay with SF-295 CNS was 29.6%; with SF-539 CNS it was -3.79% (active); in the assay on UACC-257 melanoma, 3.22% (active); with M14 melanoma, 33.5%; in the assay on HCT-15 colon it was 20.5%; in the assay with HT29 colon, -11.2% (active). Also, the growth is 18.3% in the assay on SNB-75 CNS; 21.4% in the assay on SNB-19 CNS; 3.58% (active) with U251 CNS; 6.3% (active) in the assay on PC-3 prostate; -76.1% (active) in the assay on SK-MEL-5 melanoma; 8.84% (active) in the assay on UACC-62 melanoma. In addition, the growth with LOX IMVI melanoma was 8.69% (active); in the assay on SK-MEL-28 melanoma, 25.2%.
For the compound `CCN1C2CCC1/C(=C\c1ccc(F)cc1)C(=O)/C2=C/c1ccc(F)cc1`, the growth with DU-145 prostate was 9.04% (active); with K-562 leukemia it was 20.5%; in the assay with MALME-3M melanoma it was 55.7%; with MDA-MB-231 breast it was 62.5%; in the assay on RXF 393 renal it was 57.9%; with SF-268 CNS, 38.4%. Besides, the growth in the assay on SF-295 CNS was 36.3%; in the assay with SF-539 CNS it was 51.8%; in the assay on UACC-257 melanoma, 50.8%; with M14 melanoma, 35.9%; with HCT-15 colon it was 30.4%; in the assay with HT29 colon, 23.7%. Also, the growth with SNB-75 CNS was 40.6%; with SNB-19 CNS, 51%; in the assay with U251 CNS, 21.2%; in the assay with PC-3 prostate, 38.5%; with SK-MEL-5 melanoma, 48.2%; with UACC-62 melanoma, 35.7%. Further, the growth with LOX IMVI melanoma was 19.7%; with SK-MEL-28 melanoma it was 72.5%.
Turning to `CN1CCN(C(=O)C(C)(C)c2ccc(C(=O)Nc3cn4cc(-c5ccncc5)ccc4n3)cc2)CC1`, the growth with DU-145 prostate is 16.1%; in the assay on K-562 leukemia it was 10.2%; in the assay with MALME-3M melanoma, -11.9% (active); in the assay with MDA-MB-231 breast, 21.1%; in the assay with RXF 393 renal, -61.1% (active); in the assay on SF-268 CNS, 9.95% (active). The growth in the assay on SF-295 CNS was 8.85% (active); in the assay on SF-539 CNS, -1.81% (active); in the assay on UACC-257 melanoma, 13%; in the assay on M14 melanoma, 13.1%; in the assay with HCT-15 colon it was 2.11% (active); in the assay with HT29 colon it was 6.49% (active). Besides, the growth in the assay with SNB-75 CNS is -5.48% (active); in the assay with SNB-19 CNS, 9.14% (active); in the assay with U251 CNS, 16%; with PC-3 prostate, 25.7%; with SK-MEL-5 melanoma it was -98.2% (active); with UACC-62 melanoma it was -31.3% (active). For the same compound, the growth in the assay with LOX IMVI melanoma is -19.9% (active); in the assay with SK-MEL-28 melanoma it was 7.28% (active).
Consider `COc1cccc(/C=C/C(=O)c2cccc(Nc3nc(Nc4ccccc4)nc(Nc4ccccc4)n3)c2)c1`, for which the growth in the assay with DU-145 prostate was 85.5%; in the assay with K-562 leukemia, 59.4%; in the assay on MALME-3M melanoma, 107%; in the assay with MDA-MB-231 breast it was 84.6%; in the assay with RXF 393 renal, -38.8% (active); with SF-268 CNS, 95.3%. The growth in the assay with SF-295 CNS is 71.4%; in the assay on SF-539 CNS, 96.5%; with UACC-257 melanoma, 114%; in the assay on M14 melanoma, 89.4%; in the assay on HCT-15 colon, 73.4%; in the assay on HT29 colon, 65.8%. The growth in the assay on SNB-75 CNS is 71.8%; in the assay with SNB-19 CNS it was 102%; in the assay with U251 CNS, 53.8%; in the assay on PC-3 prostate, 73.5%; with SK-MEL-5 melanoma, 77.9%; in the assay on UACC-62 melanoma it was 92%. Further, the growth was 74.4% with LOX IMVI melanoma and 112% with SK-MEL-28 melanoma.
Turning to `CC1(C)CC[C@]2(CO)CC[C@]3(C)[C@H](CC[C@@H]4[C@@]5(C)CCCNC(C)(C)[C@@H]5CC[C@]43C)[C@H]2[C@H]1O`, the growth was 94.5% in the assay with DU-145 prostate; 8.95% (active) in the assay on K-562 leukemia; 78.5% in the assay with MALME-3M melanoma; 91% in the assay on MDA-MB-231 breast; 92% in the assay on RXF 393 renal; 94.9% with SF-268 CNS. Also, the growth is 105% in the assay on SF-295 CNS; 74.9% with SF-539 CNS; 82.5% in the assay on UACC-257 melanoma; 95.1% with M14 melanoma; 34.3% in the assay on HCT-15 colon; 17.6% with HT29 colon. The growth is 80.1% in the assay on SNB-75 CNS; 97.6% with SNB-19 CNS; 56.1% in the assay with U251 CNS; 64.7% with PC-3 prostate; 92.8% in the assay with SK-MEL-5 melanoma; 95.9% in the assay with UACC-62 melanoma. The growth is 69.4% in the assay with LOX IMVI melanoma and 93.9% in the assay on SK-MEL-28 melanoma.
As to `CN(C)c1ccc(-c2ccc3c(c2)c(-c2ccccc2)nc(=O)n3C)cn1`, the growth in the assay with DU-145 prostate is 69.7%; in the assay on K-562 leukemia, 3.37% (active); in the assay on MALME-3M melanoma, 62.6%; in the assay on MDA-MB-231 breast, 50.4%; in the assay on RXF 393 renal it was 61.3%; in the assay on SF-268 CNS, 46.2%. In addition, the growth was 31.3% with SF-295 CNS; 14.2% in the assay on SF-539 CNS; 57.5% in the assay on UACC-257 melanoma; 20.7% with M14 melanoma; 30.4% in the assay with HCT-15 colon; 11.7% with HT29 colon. For the same compound, the growth in the assay on SNB-75 CNS was 27.8%; in the assay on SNB-19 CNS it was 34.3%; in the assay with U251 CNS it was 30.4%; in the assay on PC-3 prostate, -42.8% (active); in the assay with SK-MEL-5 melanoma, 22%; in the assay with UACC-62 melanoma, 25.2%. Further, the growth in the assay with LOX IMVI melanoma is 34.3%; in the assay with SK-MEL-28 melanoma it was 55.2%.
Consider `CCN1CCN(CC(=O)Nc2ccc(-c3cn4c(n3)sc3cc(Oc5ccnc(C(=O)NC)c5)ccc34)cc2)CC1`, for which the growth in the assay with DU-145 prostate was 105%; in the assay on K-562 leukemia, -11.1% (active); with MALME-3M melanoma, 87.7%; in the assay on MDA-MB-231 breast it was 85.1%; with RXF 393 renal, 69.2%; in the assay with SF-268 CNS, 87.2%. Also, the growth in the assay with SF-295 CNS was 65.4%; with SF-539 CNS it was 65.4%; with UACC-257 melanoma, 96.2%; in the assay with M14 melanoma, 73.8%; with HCT-15 colon it was 77.3%; in the assay with HT29 colon it was -21.8% (active). Moreover, the growth was 82.9% with SNB-75 CNS; 98.6% in the assay with SNB-19 CNS; 64.8% with U251 CNS; 65.8% in the assay with PC-3 prostate; 88.3% with SK-MEL-5 melanoma; 66.9% with UACC-62 melanoma. Besides, the growth in the assay on LOX IMVI melanoma was -80.4% (active); in the assay with SK-MEL-28 melanoma it was 74.6%.
